Results: PubChem BioAssay (NCI)
The panel holds about 83,000 compounds, 20% with a hit somewhere; the sample as a whole holds those more often.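 Method: cells in 96-well plates; compound added at one concentration; 48 h incubation; percent growth measured; values under 10 scored active.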 Activity calls are given as the source filed them.

Columns and labels:
Assay in all cases: NCI-60 one-dose screen, 48 h (100 = growth as untreated, 0 = no growth, -100 = all killed)
Conditions in all cases: 10 µM unless noted
HCT-15 colon = tested on: HCT-15 colon
HT29 colon = tested on: HT29 colon
SNB-75 CNS = tested on: SNB-75 CNS
SNB-19 CNS = tested on: SNB-19 CNS
U251 CNS = tested on: U251 CNS
PC-3 prostate = tested on: PC-3 prostate
SK-MEL-5 melanoma = tested on: SK-MEL-5 melanoma
UACC-62 melanoma = tested on: UACC-62 melanoma
LOX IMVI melanoma = tested on: LOX IMVI melanoma
SK-MEL-28 melanoma = tested on: SK-MEL-28 melanoma
SK-MEL-2 melanoma = tested on: SK-MEL-2 melanoma
EKVX NSCLC = tested on: EKVX NSCLC
SN12C renal = tested on: SN12C renal
UO-31 renal = tested on: UO-31 renal
TK-10 renal = tested on: TK-10 renal
ACHN renal = tested on: ACHN renal
CAKI-1 renal = tested on: CAKI-1 renal
A498 renal = tested on: A498 renal
CCRF-CEM leukemia = tested on: CCRF-CEM leukemia
MOLT-4 leukemia = tested on: MOLT-4 leukemia

Measured: growth

COc1c(C(C)=O)c(OCCCCOc2c(C(C)=O)c(OC)c3ccoc3c2OC)c(OC)c2occc12
inactive: HCT-15 colon 78.8% | HT29 colon 65.9% | SNB-75 CNS 107% | SNB-19 CNS 80% | U251 CNS 79.9% | PC-3 prostate 55.2% | SK-MEL-5 melanoma 51.3% | UACC-62 melanoma 55.8% | LOX IMVI melanoma 74.5% | SK-MEL-28 melanoma 96.3% | SK-MEL-2 melanoma 42% | EKVX NSCLC 56.7% | SN12C renal 88.1% | UO-31 renal 124% | TK-10 renal 43.8% | ACHN renal 75.7% | CAKI-1 renal 68% | A498 renal 81.1% | CCRF-CEM leukemia 58% | MOLT-4 leukemia 36.2%

O=[N+]([O-])c1cccc(/C=C/c2ccc3ccccc3n2)c1
inactive: HCT-15 colon 82.5% | HT29 colon 76.5% | SNB-19 CNS 64.1% | U251 CNS 72.2% | PC-3 prostate 77.8% | SK-MEL-5 melanoma 82% | UACC-62 melanoma 82.9% | LOX IMVI melanoma 70.5% | SK-MEL-28 melanoma 87.3% | SK-MEL-2 melanoma 68% | EKVX NSCLC 79.8% | SN12C renal 83% | UO-31 renal 76.6% | TK-10 renal 64.4% | ACHN renal 53% | CAKI-1 renal 78.3% | A498 renal 125% | CCRF-CEM leukemia 82.1% | MOLT-4 leukemia 75.3%
active: SNB-75 CNS 7.41%

CCCC(NC(=O)OCc1ccccc1)C(=O)O (stereo not given)
inactive: HCT-15 colon 103% | HT29 colon 104% | SNB-75 CNS 84% | SNB-19 CNS 99.4% | U251 CNS 104% | PC-3 prostate 93.8% | SK-MEL-5 melanoma 90.1% | UACC-62 melanoma 89.6% | LOX IMVI melanoma 99.5% | SK-MEL-28 melanoma 92.8% | SK-MEL-2 melanoma 128% | EKVX NSCLC 96.5% | SN12C renal 74.3% | UO-31 renal 65.1% | TK-10 renal 117% | ACHN renal 108% | CAKI-1 renal 82.9% | A498 renal 80% | CCRF-CEM leukemia 118% | MOLT-4 leukemia 111%

CCCCN(CC)CC(CC)Nc1cc(OC)cc2cccnc12 (stereo not given)
inactive: HCT-15 colon 97.2% | HT29 colon 103% | SNB-75 CNS 100% | SNB-19 CNS 110% | U251 CNS 101% | PC-3 prostate 96.5% | SK-MEL-5 melanoma 99.9% | UACC-62 melanoma 106% | LOX IMVI melanoma 114% | SK-MEL-28 melanoma 121% | SK-MEL-2 melanoma 115% | EKVX NSCLC 128% | SN12C renal 99.7% | UO-31 renal 102% | TK-10 renal 100% | ACHN renal 104% | CAKI-1 renal 111% | A498 renal 112% | CCRF-CEM leukemia 99.6% | MOLT-4 leukemia 111%

Cc1ccc(-c2cn(C/C=C3\C=CN(S(=O)(=O)c4ccccc4)CC3)nn2)cc1
inactive: HCT-15 colon 95.6% | HT29 colon 124% | SNB-75 CNS 82.1% | SNB-19 CNS 93% | U251 CNS 108% | PC-3 prostate 97.1% | SK-MEL-5 melanoma 97% | UACC-62 melanoma 64% | LOX IMVI melanoma 97.8% | SK-MEL-28 melanoma 101% | SK-MEL-2 melanoma 101% | EKVX NSCLC 101% | SN12C renal 91.9% | UO-31 renal 72.6% | TK-10 renal 115% | ACHN renal 95.8% | CAKI-1 renal 76.5% | A498 renal 94.3% | MOLT-4 leukemia 106%
active: CCRF-CEM leukemia 3.1%

Cc1ccc(NC(=O)N[C@@H](Cc2cc(F)cc(F)c2)C(=O)N[C@@H]2C(=O)N3CCC[C@H]3C(=O)N3CCCC[C@H]3C(=O)N[C@@H](C)C(=O)N3C[C@H](C)C[C@H]3C(=O)O[C@H]2C)cc1
active: A498 renal -1.49%
inactive: HCT-15 colon 14.7% | HT29 colon 30.3% | SNB-75 CNS 10.7% | SNB-19 CNS 22% | U251 CNS 29.8% | PC-3 prostate 16.1% | SK-MEL-5 melanoma 10.8% | UACC-62 melanoma 25.8% | LOX IMVI melanoma 38.2% | SK-MEL-28 melanoma 39.4% | SK-MEL-2 melanoma 35.2% | EKVX NSCLC 28.2% | SN12C renal 18.1% | UO-31 renal 25.2% | TK-10 renal 47.6% | ACHN renal 23.6% | CAKI-1 renal 13.7% | CCRF-CEM leukemia 54.8% | MOLT-4 leukemia 30.9%

O=[N+]([O-])c1cccc(N=NNc2cccc([N+](=O)[O-])c2)c1
inactive: HCT-15 colon 85.8% | HT29 colon 92.6% | SNB-75 CNS 94.4% | SNB-19 CNS 92% | U251 CNS 82.8% | PC-3 prostate 86.4% | SK-MEL-5 melanoma 87.3% | UACC-62 melanoma 76.5% | LOX IMVI melanoma 89.1% | SK-MEL-28 melanoma 99.5% | SK-MEL-2 melanoma 104% | EKVX NSCLC 84.6% | SN12C renal 89.5% | UO-31 renal 80% | TK-10 renal 69.7% | ACHN renal 95.7% | CAKI-1 renal 87.5% | CCRF-CEM leukemia 84.3% | MOLT-4 leukemia 82.7%
active: A498 renal -2.16%

Cc1cc(C)c(O)c(CNCCCCCCNCc2cc(C)cc(C)c2O)c1
inactive: PC-3 prostate 34.7% | EKVX NSCLC 47.9% | SN12C renal 29.8% | CAKI-1 renal 26.2% | A498 renal 21.4%
active: HCT-15 colon -53.2% | HT29 colon -6.14% | SNB-75 CNS -23.7% | SNB-19 CNS -46.1% | U251 CNS -59.2% | SK-MEL-5 melanoma -91.8% | UACC-62 melanoma -68.9% | LOX IMVI melanoma -85% | SK-MEL-28 melanoma -82.6% | SK-MEL-2 melanoma -61.8% | UO-31 renal -60.3% | TK-10 renal -28% | ACHN renal -42.3% | CCRF-CEM leukemia -19.9% | MOLT-4 leukemia -28.1%

COc1ccc(C2CC(c3ccc4ccccc4c3)=NN2c2nc(O)c(C3=c4cc(OC)ccc4=NC3=O)s2)cc1 (stereo not given)
active: HCT-15 colon -29.1% | HT29 colon -57.3% | SNB-75 CNS -57.1% | SNB-19 CNS -14.2% | U251 CNS -92% | PC-3 prostate -71.1% | SK-MEL-5 melanoma -93.3% | UACC-62 melanoma -56% | LOX IMVI melanoma -77.6% | SK-MEL-28 melanoma -48.5% | SK-MEL-2 melanoma -69.6% | EKVX NSCLC -67.3% | SN12C renal -56% | UO-31 renal -77.3% | TK-10 renal -71% | ACHN renal -51.2% | CAKI-1 renal -59.6% | A498 renal -83.2% | CCRF-CEM leukemia 8.68% | MOLT-4 leukemia -13.2%

COc1ccc(CC(C#N)c2ccc(Cl)cc2)cc1 (stereo not given)
inactive: HCT-15 colon 60.6% | HT29 colon 55.3% | SNB-75 CNS 75.9% | SNB-19 CNS 82.1% | U251 CNS 77.6% | PC-3 prostate 85.9% | SK-MEL-5 melanoma 76.8% | UACC-62 melanoma 69.6% | LOX IMVI melanoma 79.3% | SK-MEL-28 melanoma 91.5% | SK-MEL-2 melanoma 80% | EKVX NSCLC 90% | SN12C renal 99.7% | UO-31 renal 102% | TK-10 renal 109% | ACHN renal 102% | CAKI-1 renal 68.9% | A498 renal 49.7% | CCRF-CEM leukemia 76.5% | MOLT-4 leukemia 72.7%

Cn1cc(-c2nnc(-c3cn(C)c4ncccc34)s2)c2ccccc21
inactive: HCT-15 colon 45.1% | HT29 colon 54.3% | SNB-75 CNS 49.4% | SNB-19 CNS 76.6% | U251 CNS 74.8% | PC-3 prostate 53.8% | SK-MEL-5 melanoma 63.7% | UACC-62 melanoma 69.2% | LOX IMVI melanoma 86% | SK-MEL-28 melanoma 77.4% | SK-MEL-2 melanoma 79.8% | EKVX NSCLC 70.7% | SN12C renal 50.3% | UO-31 renal 39% | TK-10 renal 79.9% | ACHN renal 86.6% | CAKI-1 renal 47% | A498 renal 31% | CCRF-CEM leukemia 38.3% | MOLT-4 leukemia 47.9%

Cc1cc[n+](CCCCCCCCCC[n+]2ccc(C)cc2)cc1
inactive: HCT-15 colon 103% | HT29 colon 84.3% | SNB-75 CNS 95.3% | SNB-19 CNS 104% | U251 CNS 105% | PC-3 prostate 87.6% | SK-MEL-5 melanoma 92.8% | UACC-62 melanoma 92.6% | LOX IMVI melanoma 91.4% | SK-MEL-28 melanoma 101% | SK-MEL-2 melanoma 98.4% | EKVX NSCLC 95.4% | SN12C renal 63.5% | UO-31 renal 99.8% | TK-10 renal 82.7% | ACHN renal 105% | CAKI-1 renal 96.6% | A498 renal 85% | CCRF-CEM leukemia 99.1% | MOLT-4 leukemia 83.5%

Fc1cc2[nH]ncc2c2c3c(c(-c4cn[nH]c4C(F)(F)F)nc12)C1CCC3C1 (stereo not given)
active: HCT-15 colon 9.48% | SNB-75 CNS -4.22% | U251 CNS 4.85% | SK-MEL-5 melanoma -28.8% | UACC-62 melanoma -18.5% | LOX IMVI melanoma 0.44% | SK-MEL-28 melanoma -0.348% | SK-MEL-2 melanoma -32.6% | SN12C renal 6.09% | UO-31 renal -44.2% | TK-10 renal -11.2% | ACHN renal -0.693% | CAKI-1 renal -5.2% | A498 renal -80.2% | MOLT-4 leukemia 6.06%
inactive: HT29 colon 13% | SNB-19 CNS 10.1% | PC-3 prostate 14% | EKVX NSCLC 28.2% | CCRF-CEM leukemia 11.5%

COc1ccc2c(c1)C(C)Cc1c(Cl)ncnc1N2C (stereo not given)
inactive: SNB-19 CNS 27.7% | U251 CNS 15.5% | PC-3 prostate 11.4% | SK-MEL-28 melanoma 14.8% | EKVX NSCLC 12.4% | UO-31 renal 16.9% | TK-10 renal 13% | CCRF-CEM leukemia 13.8%
active: HCT-15 colon 4.94% | HT29 colon -3.53% | SNB-75 CNS 2.7% | SK-MEL-5 melanoma -83.6% | UACC-62 melanoma 0.755% | LOX IMVI melanoma -69.2% | SK-MEL-2 melanoma -29.4% | SN12C renal -0.561% | ACHN renal 9.12% | CAKI-1 renal 2.36% | A498 renal -39.3% | MOLT-4 leukemia 1.59%
